Target: T1, Aspartate--tRNA(Asp/Asn) ligase (Mycobacterium tuberculosis (strain ATCC 25618 / H37Rv)) (UniProt P9WFW3); also: in the data most compounds retested in dose-response had high values
T1 sequence (whole entry): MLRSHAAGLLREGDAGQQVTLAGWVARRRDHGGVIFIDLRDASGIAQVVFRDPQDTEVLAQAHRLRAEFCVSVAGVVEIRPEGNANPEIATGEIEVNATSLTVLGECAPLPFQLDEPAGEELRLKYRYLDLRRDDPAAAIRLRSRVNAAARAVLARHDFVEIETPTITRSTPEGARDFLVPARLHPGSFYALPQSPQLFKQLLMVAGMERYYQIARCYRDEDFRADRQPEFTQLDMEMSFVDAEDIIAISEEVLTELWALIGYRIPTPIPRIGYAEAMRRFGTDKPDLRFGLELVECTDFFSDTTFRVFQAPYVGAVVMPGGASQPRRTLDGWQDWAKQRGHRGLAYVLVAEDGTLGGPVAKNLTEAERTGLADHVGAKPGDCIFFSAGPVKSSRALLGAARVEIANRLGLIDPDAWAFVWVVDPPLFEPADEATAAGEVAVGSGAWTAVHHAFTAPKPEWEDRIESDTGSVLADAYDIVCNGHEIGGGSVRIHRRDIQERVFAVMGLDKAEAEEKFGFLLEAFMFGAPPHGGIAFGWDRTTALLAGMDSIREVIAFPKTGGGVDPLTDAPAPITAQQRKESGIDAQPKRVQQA
Experiment: Assay for Asp RNA synthetase-1 from Mycobacterium tuberculosis
Format: functional
Set-up: scale not given: direction of the effect not stated beside the values
Details: 30 µM

Row | Structure (SMILES) | Percent Effect [%]
1 | CCC(CO)NC(=O)c1ccc2ccc(N(C)CC3CC3)n2c1 (stereo not given) | -2.57
2 | O=C(NCCc1ccccc1)C1CCCN(c2ccc3nncn3n2)C1 (stereo not given) | -2.08
3 | CC(=O)N1CCN(C(=O)C2SCCc3sccc32)CC1 (stereo not given) | -0.324
4 | CCn1ncc2c1C(COCC1CC1)CN(C(=O)c1cccs1)C2 (stereo not given) | -1.73
5 | CCn1nc(C)c2nc(C(C)C)nc(NCCOC)c21 | -2.09
6 | CC(C)N(CC(N)=O)Cc1csc(COc2ccc(F)cc2)n1 | -2.28
7 | CNc1cncc(C2CCCN(S(C)(=O)=O)C2)n1 (stereo not given) | 5.76
8 | O=C(CCN1CCC(C(=O)c2cc(F)ccc2F)CC1)NC1CC1 | 1.41
9 | Cc1nc(C)n(C2CCCN(C(=O)c3ccc(F)cc3F)C2)n1 (stereo not given) | -6.88
10 | Cc1cc(C(F)(F)F)nn1CC(C)C(=O)Nc1ccncc1 (stereo not given) | 2.67
11 | N#CCCN(C(=O)CN1CCCC1Cc1ccccc1)c1ccccc1 (stereo not given) | 2.91
12 | CC(C)N(C)CC(=O)N1CCCC(c2ccc(C(=O)O)cc2)C1 (stereo not given) | -4.14
13 | CC(C)c1nn(C)c(N(C)C)c1CNCCC(=O)N(C)C | -4.3
14 | CNS(=O)(=O)c1cccc(CNC(=O)c2c(C)oc(C)c2C)c1 | -7.7
15 | CCS(=O)(=O)CC(=O)NC(c1ccccc1)C1CCCCC1 (stereo not given) | 3.23
16 | CCc1nnc2n1CCN(Cc1csc(-c3ccc(C)o3)n1)C2 | 0.544
17 | O=C(NCCn1ccnc1)c1ccn(-c2cccc(F)c2)n1 | 5.59
18 | O=S(=O)(c1ccccc1)N1CCCN(CCCn2ccnc2)CC1 | -2.67
19 | CC(=O)N1CCO[C@@H]2CN(C(=O)c3cc(C)oc3C)CC[C@@H]2C1 | 4.81
20 | O=C1CCCN1Cc1ncn2c1CN(C(=O)c1cccc(F)c1)CCC2 | -3.2

Row | Structure (SMILES) | Percent Effect [%]
21 | CCn1ccnc1CNCC1CCCN1c1cc(NC)ncn1 (stereo not given) | 1.78
22 | CN(Cc1ccc(F)cc1)CC1(O)CCCN(CC(C)(C)C)C1=O (stereo not given) | -0.167
23 | c1ccc(OCc2nnc3n2CCN(CC2CCOCC2)C3)nc1 | 10.1
24 | CCn1ncc(CN2CCc3c(nc(-c4cccnc4)[nH]c3=O)C2)c1C | -5.25
25 | O=C(CCSc1ccc(F)cc1)NS(=O)(=O)c1ccc2c(c1)OCCO2 | -0.411
26 | O=C(c1cccc(CNS(=O)(=O)c2ccccc2F)c1)N1CCCC1 | 5.13
27 | c1ccc2oc(CCCN3CCOC(Cn4cccn4)C3)nc2c1 (stereo not given) | 0.605
28 | CC(C)(C)C(=O)N1CCCC1c1nc(O)cc(-c2ccccn2)n1 (stereo not given) | -4.27
29 | CC(=O)N1CCC(c2ccnc(Nc3cnccn3)n2)C1 (stereo not given) | 1.13
30 | CC(C)Sc1ncccc1C(=O)NCc1ccc(CS(C)(=O)=O)cc1 | -3.16
31 | CCCn1[nH]cc/c1=N\C(=O)CN1CCOC(Cn2cc(C)cn2)C1 (stereo not given) | -3.84
32 | COCC1CC2(CCN(C(=O)c3occc3C)CC2)CO1 (stereo not given) | 2.64
33 | c1ccc(-c2noc(CNC3CCc4ncnn4C3)n2)nc1 (stereo not given) | 0.903
34 | OC[C@H]1CC[C@]2(CC1)CN(Cc1ccccn1)Cc1ccccc1O2 | 0.104
35 | CC(C)C(C)NC(=O)Nc1ccc(CS(C)(=O)=O)cc1 (stereo not given) | 3.12
36 | CN1CCCC(Cc2cncc(C(=O)NCC3CC3)c2)C1 (stereo not given) | -1.03
37 | CC(C)NC(=O)N1CCN(CC2CC2)CC2(CC(=O)N(C)C2)C1 (stereo not given) | 0.324
38 | O=C(C1CCOCC1)N1CCO[C@H]2[C@@H](OCc3ccncc3)CC[C@@H]21 | -4.8
39 | NCCn1nc(C2CCN(Cc3ccc(Cl)c(Cl)c3)C2)c2nccnc21 (stereo not given) | -4
40 | c1ccc(CN2CCCC2Cn2cncn2)nc1 (stereo not given) | 3.85

Target: Shiga toxin 2 (Escherichia coli O157:H7) (UniProt P09385+P09386)
Experiment: E. coli 0.157:H7 Shiga Toxin SOP - stx2 screening assay
Format: functional
Set-up: scale not given: direction of the effect not stated beside the values
Details: 30 µM

Row | Structure (SMILES) | Percent Effect [%]
41 | CCC(CO)NC(=O)c1ccc2ccc(N(C)CC3CC3)n2c1 (stereo not given) | -33
42 | O=C(NCCc1ccccc1)C1CCCN(c2ccc3nncn3n2)C1 (stereo not given) | -7.24
43 | CC(=O)N1CCN(C(=O)C2SCCc3sccc32)CC1 (stereo not given) | -46
44 | CCn1ncc2c1C(COCC1CC1)CN(C(=O)c1cccs1)C2 (stereo not given) | 33.1
45 | CCn1nc(C)c2nc(C(C)C)nc(NCCOC)c21 | -4.71
46 | CC(C)N(CC(N)=O)Cc1csc(COc2ccc(F)cc2)n1 | 1.96
47 | CNc1cncc(C2CCCN(S(C)(=O)=O)C2)n1 (stereo not given) | 2.62
48 | O=C(CCN1CCC(C(=O)c2cc(F)ccc2F)CC1)NC1CC1 | -24.2
49 | Cc1nc(C)n(C2CCCN(C(=O)c3ccc(F)cc3F)C2)n1 (stereo not given) | 1.49
50 | Cc1cc(C(F)(F)F)nn1CC(C)C(=O)Nc1ccncc1 (stereo not given) | -18.1
51 | N#CCCN(C(=O)CN1CCCC1Cc1ccccc1)c1ccccc1 (stereo not given) | 27.4
52 | CC(C)N(C)CC(=O)N1CCCC(c2ccc(C(=O)O)cc2)C1 (stereo not given) | 18.4
53 | CC(C)c1nn(C)c(N(C)C)c1CNCCC(=O)N(C)C | 10.1
54 | CNS(=O)(=O)c1cccc(CNC(=O)c2c(C)oc(C)c2C)c1 | -67.3
55 | CCS(=O)(=O)CC(=O)NC(c1ccccc1)C1CCCCC1 (stereo not given) | 7.43
56 | CCc1nnc2n1CCN(Cc1csc(-c3ccc(C)o3)n1)C2 | -33.1
57 | O=C(NCCn1ccnc1)c1ccn(-c2cccc(F)c2)n1 | 0.0864
58 | O=S(=O)(c1ccccc1)N1CCCN(CCCn2ccnc2)CC1 | -12.6
59 | CC(=O)N1CCO[C@@H]2CN(C(=O)c3cc(C)oc3C)CC[C@@H]2C1 | -5.49
60 | O=C1CCCN1Cc1ncn2c1CN(C(=O)c1cccc(F)c1)CCC2 | 3.75

Row | Structure (SMILES) | Percent Effect [%]
61 | CCn1ccnc1CNCC1CCCN1c1cc(NC)ncn1 (stereo not given) | -12.7
62 | CN(Cc1ccc(F)cc1)CC1(O)CCCN(CC(C)(C)C)C1=O (stereo not given) | 28.1
63 | c1ccc(OCc2nnc3n2CCN(CC2CCOCC2)C3)nc1 | 7.95
64 | CCn1ncc(CN2CCc3c(nc(-c4cccnc4)[nH]c3=O)C2)c1C | -14.2
65 | O=C(CCSc1ccc(F)cc1)NS(=O)(=O)c1ccc2c(c1)OCCO2 | -1.47
66 | O=C(c1cccc(CNS(=O)(=O)c2ccccc2F)c1)N1CCCC1 | 22.1
67 | c1ccc2oc(CCCN3CCOC(Cn4cccn4)C3)nc2c1 (stereo not given) | -3.52
68 | CC(C)(C)C(=O)N1CCCC1c1nc(O)cc(-c2ccccn2)n1 (stereo not given) | 5.71
69 | CC(=O)N1CCC(c2ccnc(Nc3cnccn3)n2)C1 (stereo not given) | -14.2
70 | CC(C)Sc1ncccc1C(=O)NCc1ccc(CS(C)(=O)=O)cc1 | 13.1
71 | CCCn1[nH]cc/c1=N\C(=O)CN1CCOC(Cn2cc(C)cn2)C1 (stereo not given) | 8.34
72 | COCC1CC2(CCN(C(=O)c3occc3C)CC2)CO1 (stereo not given) | -0.429
73 | c1ccc(-c2noc(CNC3CCc4ncnn4C3)n2)nc1 (stereo not given) | 16.9
74 | OC[C@H]1CC[C@]2(CC1)CN(Cc1ccccn1)Cc1ccccc1O2 | 2.28
75 | CC(C)C(C)NC(=O)Nc1ccc(CS(C)(=O)=O)cc1 (stereo not given) | -11.6
76 | CN1CCCC(Cc2cncc(C(=O)NCC3CC3)c2)C1 (stereo not given) | 2.18
77 | CC(C)NC(=O)N1CCN(CC2CC2)CC2(CC(=O)N(C)C2)C1 (stereo not given) | -11.9
78 | O=C(C1CCOCC1)N1CCO[C@H]2[C@@H](OCc3ccncc3)CC[C@@H]21 | 22.7
79 | NCCn1nc(C2CCN(Cc3ccc(Cl)c(Cl)c3)C2)c2nccnc21 (stereo not given) | -105
80 | c1ccc(CN2CCCC2Cn2cncn2)nc1 (stereo not given) | -7.85

— ChEMBL document CHEMBL3988442, “University of Dundee, Small-Polar-MMV Screening Library” (2021)
